Among the data in the antibiotic and cytotoxicity screens of Wong et al. (2023) are cytotoxicity call values, retold here.

About 3,300 (8.5%) of roughly 39,000 compounds were called active. Only a selection was taken, and actives are over-represented in it overall.

This experiment concerns HepG2. The experiment is described as follows: cytotoxicity call (relative viability < 0.9). Particulars: 10 µM.
As for `NCCc1cccc(O)c1`, the cytotoxicity call is “inactive”.

`CC1(C)C(O)CC(=O)C2(C)C1CC(=O)C1(C)C2CCC2(C)C(c3ccoc3)OC(=O)C3OC321` (stereo not given): the cytotoxicity call is “inactive”.

As to `COC(=O)[C@@]1(Cc2ccccc2N=[N+]=[N-])N=C(c2ccc(OCCCO)cc2)O[C@H]1c1ccccc1CN=[N+]=[N-]`, the cytotoxicity call was “inactive”.

With `CN1CCCN(Cc2ccc(CN)cc2)CC1`, the cytotoxicity call is “inactive”.

`CCN1C[C@]2(OC(=O)c3ccccc3NC(C)=O)CC[C@@H](OC)[C@@]34[C@H]5C[C@@H]6[C@@H](OC)C[C@](O)([C@@H](C[C@@H]23)[C@@H]14)[C@]5(O)[C@H]6OC`: the cytotoxicity call was “inactive”.

With `COc1ccc2cc(CCN)c(=O)[nH]c2c1`, the cytotoxicity call is “inactive”.

With `CC(=O)c1c(O)cc(C)oc1=O`, the cytotoxicity call is “inactive”.

Take `COC(=O)[C@@]1(Cc2ccccc2N=[N+]=[N-])N=C(c2ccc(OCCCO)cc2)O[C@H]1c1ccccc1N=[N+]=[N-]`: the cytotoxicity call is “inactive”.

In the case of `CCCCCC1C(=O)OC(C)C(NC(=O)c2cccc(NC=O)c2O)C(=O)OC(C)C1OC(=O)CC(C)C` (stereo not given) [ANTIMYCIN A (A1 shown) ], the cytotoxicity call is “active”.

With `O[C@H]1CNC[C@@H]1N1CCCCC1`, the cytotoxicity call is “inactive”.

With `CC1(C)CCNC1=O`, the cytotoxicity call is “inactive”.

Turning to `NC1(c2cccc(Cl)c2)CC1`, the cytotoxicity call is “inactive”.

As to `Cl.O=C1CCC2(O)C3Cc4ccc(O)c5c4C2(CCN3CC2CC2)C1O5` (stereo not given), the cytotoxicity call is “inactive”.

On to `C[C@@H]1C(=O)NC[C@@H]2CN(CC3CC3)C[C@@H]21`, for which the cytotoxicity call was “inactive”.

With `CCC(=O)CCCCC[C@@H]1NC(=O)[C@H]2CCCCN2C(=O)[C@H]([C@H](C)CC)NC(=O)[C@H](Cc2cn(OC)c3ccccc23)NC1=O`, the cytotoxicity call is “active”.

Regarding `O[C@@H]1[C@@H]2C[C@H]3[C@H]1N[C@@H]1C[C@@H]2[C@@H]3[C@H]1O`, the cytotoxicity call is “inactive”.

Take `CCn1cnc2c(Nc3cccc(Cl)c3)nc(N[C@@H]3CCCC[C@@H]3N)nc21`: the cytotoxicity call was “active”.

Take `CN(C)C(=O)[C@]1(Cc2ccccc2CN=[N+]=[N-])N=C(c2ccc(OCCCO)cc2)O[C@@H]1c1ccccc1N=[N+]=[N-]`: the cytotoxicity call was “inactive”.

For the molecule `CC(C)c1cc2c(c(O)c1O)C1(C(=O)O)CCCC(C)(C)C1CC2` (stereo not given), the cytotoxicity call is “inactive”.

On to `CC(C)c1cccc(C(C)C)c1O`, for which the cytotoxicity call was “active”.

On to `COc1cccc(C2(N)CCCC2)c1`, for which the cytotoxicity call was “inactive”.

Regarding `CCNC1(c2cccs2)CCCCC1=O.Cl` (stereo not given), the cytotoxicity call was “inactive”.

As for `CC(=O)N[C@H]1CCSC1=O`, the cytotoxicity call is “inactive”.

As to `CCCC(=O)c1c(O)[nH]c(=O)[nH]c1=O`, the cytotoxicity call was “inactive”.

As to `Cc1cc(C2=NO[C@](c3cc(Cl)cc(Cl)c3)(C(F)(F)F)C2)ccc1C(=O)NCC(=O)NCC(F)(F)F`, the cytotoxicity call is “inactive”.

For the molecule `Cc1cccc(Cc2c[nH]cn2)c1C.Cl`, the cytotoxicity call was “inactive”.

`CCN1C[C@]23CNC[C@@H](C[C@H]2S1(=O)=O)O3`: the cytotoxicity call was “inactive”.

With `N[C@H]1CCCN(Cc2cccnc2)C1`, the cytotoxicity call is “inactive”.

As for `C[C@@H](CN)CC(=O)O`, the cytotoxicity call is “inactive”.

On to `CN1CCN([C@@H](CN)c2ccc3c(c2)OCO3)CC1`, for which the cytotoxicity call was “inactive”.

Take `CC1(C)OCC2(CNC2)CO1`: the cytotoxicity call is “inactive”.

As to `O=C1CO[C@H]2CNC[C@@H]2N1CC1CCCC1`, the cytotoxicity call is “inactive”.

For the molecule `N[C@@H](C(=O)O)c1nn[nH]n1`, the cytotoxicity call was “inactive”.

With `COc1ccc(N=[N+]=[N-])cc1`, the cytotoxicity call was “inactive”.

Turning to `CN1CCc2cc3c(cc2C1O)OCO3.Cl` (stereo not given), the cytotoxicity call was “inactive”.

Turning to `CC[C@@H]1/C=C/C=C/C[C@H](C)[C@@H](O)[C@](C)(O)C(=O)[C@H](C)[C@@H](O)[C@H](C)C(=O)[C@H](C)[C@@H](O)[C@H](C)/C=C/C(=O)O[C@H]2[C@@H](C)[C@@H](CC1)O[C@@]1(CC[C@@H](C)[C@@H](C[C@H](C)O)O1)[C@@H]2C`, the cytotoxicity call was “inactive”.

Turning to `COc1c(C[C@@H](C)O)c2c3c(C[C@@H](C)O)c(OC)c(=O)c4c(O)cc5c(c6c(cc(O)c(c1=O)c62)OCO5)c43`, the cytotoxicity call is “active”.

As for `COC(C)(C)CCCC(C)CC=CC(C)=CC(=O)OC(C)C` (stereo not given), the cytotoxicity call was “inactive”.

`O=C(c1ccco1)N1[C@@H]2CC[C@H]1CNC2`: the cytotoxicity call was “inactive”.

As for `CC(=O)Oc1ccc(Cl)c2cccnc12`, the cytotoxicity call was “active”.

Take `CCCNC(=O)C1=NO[C@]2(CCNC2)C1`: the cytotoxicity call is “inactive”.

In the case of `CC(=O)Nc1cc([As](=O)(O)O)ccc1O`, the cytotoxicity call is “inactive”.

In the case of `N=C(N)NO`, the cytotoxicity call is “inactive”.

`O.O.O.O=C([O-])C1[O][Sb]2[O]C(=O)C([O]2)C(C(=O)[O-])[O][Sb]2[O]C(=O)C1[O]2.[K+].[K+]` (stereo not given): the cytotoxicity call was “active”.

For the molecule `CC12CCC3C(CCC4(O)CC(O)CCC34C=O)C1(O)CCC2C1=CC(=O)OC1` (stereo not given), the cytotoxicity call is “active”.

Take `COC(=O)NC(=S)Nc1ccccc1NC(=S)NC(=O)OC`: the cytotoxicity call is “active”.

With `C1CO[C@H]2[C@@H](C1)CNC[C@H]2N1CCOCC1`, the cytotoxicity call was “inactive”.

With `COc1cc2c(cc1O)CCNC2C` (stereo not given), the cytotoxicity call was “inactive”.

Turning to `Cl.NCC(=O)c1ccccc1`, the cytotoxicity call was “inactive”.

Consider `NCC(=O)Nc1ccc(Br)cc1C(=O)c1ccccc1`, for which the cytotoxicity call was “inactive”.

Regarding `C[C@H](CO)N1C[C@H](C)[C@H](CN(C)C(=O)Oc2ccc3ccccc3c2)OCc2cn(nn2)CCCC1=O`, the cytotoxicity call was “inactive”.

Regarding `c1ccc2cc3c(cc2c1)-c1cccc2cccc-3c12`, the cytotoxicity call is “active”.

For the molecule `C[C@H]1CN([C@@H](C)CO)C(=O)CCCn2nncc2CO[C@@H]1CN(C)C(=O)Oc1cccc2ccccc12`, the cytotoxicity call was “inactive”.

Regarding `O=C(O)C[C@@H]1CC[C@H]2NC[C@H](O)COC[C@@H]2O1`, the cytotoxicity call was “inactive”.

Turning to `CNCC(=O)c1ccc(O)c(O)c1`, the cytotoxicity call was “inactive”.

Turning to `CCCCOC(=O)C1=CC(=O)CC(C)(C)O1`, the cytotoxicity call is “active”.

With `O=c1[nH]c2ccccc2n1C1CCN(CCCC(c2ccc(F)cc2)c2ccc(F)cc2)CC1`, the cytotoxicity call was “active”.

For the molecule `Cc1cc2c(C(C)C)c(O)c(O)c(C=O)c2c(O)c1-c1c(C)cc2c(C(C)C)c(O)c(O)c(C=O)c2c1O` [listing 1 of 2 here], the cytotoxicity call is “active”.

As to `O[C@@]12CCCC[C@@H]1CNCC2`, the cytotoxicity call is “inactive”.

For the molecule `Cc1cc2c(C(C)C)c(O)c(O)c(C=O)c2c(O)c1-c1c(C)cc2c(C(C)C)c(O)c(O)c(C=O)c2c1O` [listing 2 of 2 here], the cytotoxicity call is “inactive”.

With `COc1ccc(C2(CN)CCOCC2)cc1`, the cytotoxicity call is “inactive”.

As for `NCCc1ccc(O)cc1` [listing 2 of 2 here], the cytotoxicity call is “inactive”.

Regarding `Br.COC(=O)C1=CCCN(C)C1`, the cytotoxicity call was “active”.

`CC(C)c1csc(CCN)n1`: the cytotoxicity call was “inactive”.

Consider `Cc1ccc(OC(=O)N(C)C[C@H]2OCc3ccccc3-c3c(n(C)c4ccccc34)C(=O)N([C@H](C)CO)C[C@H]2C)cc1`, for which the cytotoxicity call was “inactive”.

As for `C[N+](C)(C)CCCl`, the cytotoxicity call was “inactive”.

Take `CCOC(=O)c1c(CN2CCN(Cc3ccccc3)CC2)n(Cc2ccccc2)c2cc(Br)c(O)cc12`: the cytotoxicity call is “inactive”.

Turning to `C[C@@H](N)Cc1c[nH]c2ccc(O)cc12`, the cytotoxicity call was “inactive”.

Take `COC(=O)C1(O)C[C@H]2CC[C@@H](C1)N2C` (stereo not given in full): the cytotoxicity call is “inactive”.

For the molecule `NCC1(c2ccc(Cl)cc2)CC1`, the cytotoxicity call is “inactive”.

`NCCc1ccc(S(=O)(=O)F)cc1`: the cytotoxicity call is “inactive”.

Regarding `CC(N)C(O)c1ccc(O)c(O)c1` (stereo not given), the cytotoxicity call is “inactive”.

Regarding `C[C@]12CC[C@@H]3c4ccc(OC(=O)N(CCCl)CCCl)cc4CC[C@H]3[C@@H]1CC[C@@H]2OP(=O)(O)O`, the cytotoxicity call was “inactive”.

Take `C=C[C@H]1CN2CC[C@@H]1C[C@@H]2CO`: the cytotoxicity call was “inactive”.

As for `COC(=O)[C@@H]1C(=O)NC[C@H]1C(C)C`, the cytotoxicity call was “inactive”.

Turning to `CC(C)[C@H](N)C(=O)N1CCC[C@H]1B(O)O`, the cytotoxicity call was “inactive”.

Consider `COC1=CC2C3Cc4ccc(OC)c(O)c4C2(CCN3C)CC1=O` (stereo not given), for which the cytotoxicity call is “inactive”.

On to `COc1cc2c(c(OC)c1OC)-c1ccc(OC)c(=O)cc1C(NC(C)=O)CC2` (stereo not given), for which the cytotoxicity call was “active”.

Turning to `O=C1NC(=O)C(C2(O)C(=O)c3ccccc3C2=O)C(=O)N1`, the cytotoxicity call is “inactive”.

For the molecule `NC1=NC(=O)C2(CCNCC2)N1`, the cytotoxicity call is “inactive”.

Turning to `CC1=CC(=O)c2c(O)cccc2C1=O`, the cytotoxicity call was “active”.

On to `[N-]=[N+]=Nc1ccccc1C[C@@]1(C(=O)NCCN2CCOCC2)N=C(c2ccc(OCCCO)cc2)O[C@@H]1c1ccccc1N=[N+]=[N-]`, for which the cytotoxicity call was “inactive”.

On to `N[C@@]1(C(=O)O)CC[C@H](C(=O)O)C1.N[C@]1(C(=O)O)CC[C@@H](C(=O)O)C1`, for which the cytotoxicity call is “inactive”.

`NCCc1ccc(O)cc1` [listing 1 of 2 here]: the cytotoxicity call is “inactive”.

With `C=CC1CN2CCC1CC2C(OC(=O)OCC)c1ccnc2ccc(OC)cc12` (stereo not given), the cytotoxicity call is “inactive”.

Consider `COC(=O)CC1=C(C(=O)OC)[C@]2(C(=O)Nc3ccccc32)C(C(=O)OC)C(=N)O1` (stereo not given in full), for which the cytotoxicity call was “inactive”.

On to `NCCc1cccs1`, for which the cytotoxicity call was “inactive”.

In the case of `Cc1cccnc1N1CCNCC1`, the cytotoxicity call was “inactive”.

In the case of `[N-]=[N+]=NCc1ccccc1C[C@]1(C(=O)NCCN2CCOCC2)N=C(c2ccc(OCCCO)cc2)O[C@H]1c1ccccc1N=[N+]=[N-]`, the cytotoxicity call was “active”.

As for `CC1(C)C(=O)C2OC2C2(C)C1CC(O)C1(C)C2CCC2(C)C(c3ccoc3)OC(=O)C3OC321` (stereo not drawn) [1,2alpha-EPOXYDEACETOXYDIHYDROGEDUNIN ], the cytotoxicity call was “inactive”.

For the molecule `NC(=O)N1C[C@@H]2C[C@H]1CN2`, the cytotoxicity call is “inactive”.

In the case of `O=S1(=O)COC2(CNC2)CN1`, the cytotoxicity call was “inactive”.

Turning to `C[C@H]1C[C@@H](O)[C@]2(O)[C@@]13CC(=O)OC[C@@]2(C)[C@](C)(O)C(=O)C3`, the cytotoxicity call is “inactive”.

With `O=c1[nH]c2ccccc2n1C1CCN(Cc2ccc(-c3nc4cc5[nH]cnc5cc4nc3-c3ccccc3)cc2)CC1`, the cytotoxicity call is “active”.

As for `C[C@@H]1[C@H](O)[C@@H](C)/C=C\C=C/CC\C=C/C=C\C=C/C=C\[C@@H](O[C@@H]2O[C@H](C)[C@@H](O)[C@H](N)[C@@H]2O)C[C@@H]2O[C@](O)(C[C@@H](O)[C@H](O)CC[C@@H](O)C[C@@H](O)C[C@@H](O)CC(=O)O[C@H]1C)C[C@H](O)[C@H]2C(=O)O`, the cytotoxicity call is “inactive”.

Regarding `CC(C)c1cccc2c1OCC[C@H](N)[C@@H]2O`, the cytotoxicity call is “inactive”.

With `O=C(Cc1ccccc1)c1ccccc1`, the cytotoxicity call was “inactive”.

In the case of `O=C(c1ccno1)N1C[C@@H]2CCN[C@@H]2C1`, the cytotoxicity call is “inactive”.

Turning to `COc1cc2c3cc1Oc1c(OC)c(OC)cc4c1[C@@H](Cc1cccc(c1)Oc1ccc(c(O)c1)C[C@@H]3N(C)CC2)N(C)CC4`, the cytotoxicity call is “inactive”.

For the molecule `Cn1ccnc1N1CCNCC1`, the cytotoxicity call is “inactive”.

Consider `CN1[C@@H]2CC[C@@H]1CC(N)C2` (stereo not given in full), for which the cytotoxicity call is “inactive”.

`C[C@@H]1CN([C@H](C)CO)C(=O)CCCn2nncc2CO[C@H]1CN(C)C(=O)Oc1ccc2ccccc2c1`: the cytotoxicity call is “inactive”.

As to `OCC[N+]12CN3CN(CN(C3)C1)C2`, the cytotoxicity call is “inactive”.

For `NCCc1c[nH]c2ccc(C(N)=O)cc12`, the cytotoxicity call was “inactive”.

Consider `ClC(Cl)=C(c1ccc(Cl)cc1)c1ccc(Cl)cc1`, for which the cytotoxicity call was “inactive”.
